“And” between values parts separate entries of the source, which are not always exact repeats. Equal values may be shown once.
What was measured:
Assay in all cases: growth inhibition (% activity, log2 RLU normalised to DMSO / staurosporine); higher = more growth inhibition
Details in all cases: 33 µM
DIPGX29 = tested on: DIPGX29 (H3.3 K27M diffuse intrinsic pontine glioma line)
Outline: (§1)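 Approved drugs, at a single final concentration of about 33 μM, were applied in triplicate to pHGG cell lines and H9-derived neural stem cells for 7 days at 37 °C, 5% CO2. The growth-inhibition value is the replicate median of log2-transformed CellTiter-Glo luminescence normalised per plate to % activity between solvent and positive control wells.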

DIPGX37 = tested on: DIPGX37 (H3.3 K27M diffuse intrinsic pontine glioma line)
Outline: as §1

DIPGX7 = tested on: DIPGX7 (H3.3 K27M diffuse intrinsic pontine glioma line)
Outline: as §1

DIPGX9 = tested on: DIPGX9 (diffuse intrinsic pontine glioma line)
Outline: as §1

HGGX39 = tested on: HGGX39 (paediatric high-grade glioma line)
Outline: as §1

HGGX6 = tested on: HGGX6 (H3.3 G34R paediatric high-grade glioma line)
Outline: as §1

HNSC = tested on: HNSC
Outline: as §1

SUDIPGIV = tested on: SUDIPGIV (diffuse intrinsic pontine glioma line)
Outline: as §1

SUDIPGVI = tested on: SUDIPGVI (diffuse intrinsic pontine glioma line)
Outline: as §1

SUDIPGXIII = tested on: SUDIPGXIII (diffuse intrinsic pontine glioma line)
Outline: as §1

SMILES	growth inhibition (DIPGX29)	growth inhibition (DIPGX37)	growth inhibition (DIPGX7)	growth inhibition (DIPGX9)	growth inhibition (HGGX39)	growth inhibition (HGGX6)	growth inhibition (HNSC)	growth inhibition (SUDIPGIV)	growth inhibition (SUDIPGVI)	growth inhibition (SUDIPGXIII)
O=C([O-])[C@H](O)[C@@H](O)[C@H](O)[C@H](O)CO.[Na+]	0.856%	4.24%	2.56%	1.18%	1.7%	0.0619%	3.09%	1.5%	2.94%	-0.611%
COc1cc([C@@H]2c3cc4c(cc3[C@@H](O[C@@H]3O[C@@H]5CO[C@@H](c6cccs6)O[C@H]5[C@H](O)[C@H]3O)[C@H]3COC(=O)[C@H]23)OCO4)cc(OC)c1O	22%	1.57%	29.9%	47.9%	14.2%	23.6%	59.9%	48%	10%	20.7%
CC(C)Cc1ccc(C(C)C(=O)O)cc1 (stereo not given)	0.835% and -0.392%	2.64% and 0.0742%	2.15% and 0.0236%	1.07% and 0.0197%	2.25% and -0.715%	1.92% and 1.49%	-0.67% and 0.218%	-1.49% and -4.48%	2.09% and 0.812%	-0.0501% and 0.956%
NC(=O)Cc1cccc(C(=O)c2ccccc2)c1N	-1.79%	-2.49%	-1.26%	-0.361%	-1.73%	0.913%	-2.2%	-3.13%	-0.113%	0.258%
Cc1noc(NS(=O)(=O)c2ccc(N)cc2)c1C	-0.149%	-0.401%	-0.198%	-0.0916%	2.16%	-1.61%	29.4%	-0.587%	-0.478%	-3.55%
C=C1c2cccc(O)c2C(O)=C2C(=O)[C@]3(O)C(O)=C(C(N)=O)C(=O)[C@@H](N(C)C)[C@@H]3[C@@H](O)[C@H]12	-0.484%	2.83%	-0.0391%	-1.06%	2.68%	-0.509%	0.179%	2.28%	-1.04%	1.14%
CNC(=O)CN(CCN(CCN(CC(=O)[O-])CC(=O)NC)CC(=O)[O-])CC(=O)[O-].[Gd+3]	-2.04%	-0.306%	-1.48%	-2.31%	-1.74%	1.15%	-6.04%	-1.08%	-1.67%	0.753%
OCCN1C[C@H](O)[C@@H](O)[C@H](O)[C@H]1CO	2.17%	1.74%	3.33%	2.76%	4.58%	1.44%	6.31%	2.25%	4.59%	1.39%
CC/C(=C(/CC)c1ccc(O)cc1)c1ccc(O)cc1	-0.353%	0.261%	1.61%	0.802%	-1.26%	-0.016%	-1.62%	0.624%	0.165%	-10.6%
CC(=O)SCC(Cc1ccccc1)C(=O)NCC(=O)OCc1ccccc1 (stereo not given)	1.1%	2.25%	1.03%	1.31%	1.49%	1.32%	-1.4%	-1.43%	-1.57%	-0.948%
CC(C)(C)C(=O)OCOP(=O)(COCCn1cnc2c(N)ncnc21)OCOC(=O)C(C)(C)C	7.13%	8.8%	8.24%	19.5%	11.8%	7.96%	47.8%	13.4%	2.68%	3.59%
CCC(CC)[C@H](NC(C)=O)[C@@H]1[C@H](O)[C@@H](C(=O)O)C[C@H]1NC(=N)N	-0.417%	-0.255%	-0.771%	-0.84%	-1.05%	-1.09%	-1.8%	-0.387%	-0.749%	2.27%
CCCOc1ccc(C(=O)OCCN(CC)CC)cc1N	-3.81%	-2.51%	0.125%	-2.19%	6.15%	3.2%	4.12%	-0.212%	-1.94%	0.093%
Nc1c(CC(=O)O)cccc1C(=O)c1ccccc1	-1.69%	-2.54%	-0.79%	-0.667%	-0.264%	-1.13%	-2.43%	-5.49%	-5.35%	1.21%
CCC(=O)O[C@]1(C(=O)CCl)[C@@H](C)C[C@H]2[C@@H]3CCC4=CC(=O)C=C[C@]4(C)[C@@]3(F)[C@@H](O)C[C@@]21C	2.76%	3.09%	1.96%	5.92%	8.62%	1.59%	10.2%	6.72%	2.14%	2.24%
CC(=O)NS(=O)(=O)c1ccc(N)cc1	0.584%	1.84%	0.329%	0.364%	1.9%	2.46%	-1.34%	-0.27%	0.507%	0.27%
CCN1CCN(c2cc3c(cc2F)c(=O)c(C(=O)O)cn3C2CC2)CC1	-0.107%	1.21%	0.805%	1.48%	4.31%	-0.135%	1.17%	1.5%	1.16%	-0.234%
Clc1ccc(COC(Cn2ccnc2)c2ccc(Cl)cc2Cl)cc1 (stereo not given)	1.53%	4.62%	0.954%	4%	9.31%	8.25%	7.53%	11.7%	1.21%	7.66%
CCOC(=O)N1CCC(=C2c3ccc(Cl)cc3CCc3cccnc32)CC1	2.36%	3.66%	1.58%	1.03%	1.57%	1.37%	5.38%	3.97%	1.47%	0.514%
O=S(=O)(O)c1cc(O)ccc1O	-4.18%	-4.39%	-0.642%	-3.41%	-5.27%	-3.97%	13.9%	-3.95%	-12.4%	1.53%
CCN(CC)CCOc1ccc(C(=C(Cl)c2ccccc2)c2ccccc2)cc1	26.6%	11.7%	45.2%	12.3%	36.3%	28%	63.5%	32.8%	1.14%	0.221%

SMILES	growth inhibition (DIPGX29)	growth inhibition (DIPGX37)	growth inhibition (DIPGX7)	growth inhibition (DIPGX9)	growth inhibition (HGGX39)	growth inhibition (HGGX6)	growth inhibition (HNSC)	growth inhibition (SUDIPGIV)	growth inhibition (SUDIPGVI)	growth inhibition (SUDIPGXIII)
N#C[C@@H]1C[C@@H]2C[C@@H]2N1C(=O)[C@@H](N)C12CC3CC(CC(O)(C3)C1)C2	2.2%	1.41%	1.21%	0.435%	5.53%	2.65%	8.15%	7.37%	2.7%	7.88%
O=C(Nc1cccc2c(=O)cc(-c3nnn[nH]3)oc12)c1ccc(OCCCCc2ccccc2)cc1	2.7%	2.86%	2.31%	0.614%	2.23%	-2.27%	52.4%	2.11%	1.62%	2.22%
C[C@]12CCC3=C4CCC(=O)C=C4CC[C@H]3[C@@H]1CC[C@@]2(O)CC#N	1.43%	-1.59%	-0.302%	0.24%	0.279%	-1.72%	0.249%	-0.958%	1.03%	0.668%
CCCCC(=O)O[C@H]1CC[C@H]2[C@@H]3CCc4cc(O)ccc4[C@H]3CC[C@]12C	2.95%	4.39%	2.96%	8.03%	1.99%	-1.05%	72.8%	2.52%	-2.97%	1.55%
CC(=O)OCC(=O)[C@@]1(O)CC[C@H]2[C@@H]3CCC4=CC(=O)C=C[C@]4(C)[C@H]3[C@@H](O)C[C@@]21C	2.24%	0.724%	2.19%	3.92%	5.57%	2.03%	1.11%	2.53%	-1.15%	2.13%
CC(=O)OCC[N+](C)(C)C	1.68%	3.32%	3.73%	1.49%	1.63%	1.69%	4.52%	1.04%	2.81%	-0.303%
O=C1N=C(O)NC1(c1ccccc1)c1ccccc1	0.482% and -0.485%	2.42% and 3.19%	1.26% and 0.465%	0.659% and -0.0101%	1.57% and 1.18%	2.58% and 1.56%	0.737% and -1.81%	-0.112% and -1.42%	1.87% and 2.15%	-17.1%
CC(C)(C#N)c1cc(Cn2cncn2)cc(C(C)(C)C#N)c1	1.13%	0.615%	0.764%	-0.00856%	0.325%	1.21%	2.39%	-0.235%	2.45%	1.01%
C[C@@H](CN1CC(=O)NC(=O)C1)N1CC(=O)NC(=O)C1	-0.213%	0.752%	1.24%	0.711%	0.0185%	-0.816%	2.52%	-0.536%	-1.35%	-1.67%
CS(=O)(=O)OCCCCOS(C)(=O)=O	1.61%	2.89%	1.75%	1.86%	3.01%	2.25%	-0.43%	0.215%	0.662%	0.839%
Clc1ccc(C(Cn2ccnc2)OCc2ccc(Sc3ccccc3)cc2)c(Cl)c1 (stereo not given)	2.76%	0.833%	2.5%	4.7%	11.8%	8.32%	14%	11.4%	2.82%	5.1%
O=C(Nc1c(Cl)cncc1Cl)c1ccc(OC(F)F)c(OCC2CC2)c1	2.05%	4.42%	2.92%	2.71%	4.08%	2.51%	2.92%	7.2%	6.56%	-0.978%
C[C@H]1c2cccc(O)c2C(=O)C2=C(O)[C@]3(O)C(=O)C(C(N)=O)=C(O)[C@@H](N(C)C)[C@@H]3[C@@H](O)[C@@H]21	0.731%	-0.495%	1.55%	1.62%	6.11%	0.474%	25.5%	10.2%	-0.454%	-2.03%
CCN1CCCC1CNC(=O)c1cc(S(=O)(=O)CC)c(N)cc1OC (stereo not given)	2.92%	-2.18%	2.4%	-0.361%	1.17%	-1.1%	0.824%	2.02%	-8.92%	-0.464%
CC(C)CC(N)=O	0.179%	0.749%	-0.469%	-0.164%	0.0712%	1.61%	-1.96%	-1.02%	-0.151%	-12.8%
COC(=O)N[C@H](C(=O)N[C@@H](Cc1ccccc1)[C@@H](O)CN(Cc1ccc(-c2ccccn2)cc1)NC(=O)[C@@H](NC(=O)OC)C(C)(C)C)C(C)(C)C	-2.79%	-2.21%	1.19%	-1.97%	-2.26%	-3.15%	-5.7%	-0.315%	-14.4%	0.413%
CC1(C)[C@H](C(=O)O)N2C(=O)C[C@H]2S1(=O)=O	2.32% and -0.376%	-0.186% and 1.2%	3.29% and 0.579%	2.15% and 2.67%	4.9% and 2.16%	1.21% and -0.215%	11.1% and 0.73%	1.62% and -0.448%	2.58% and 1.67%	0.364% and -0.373%
C[C@H](Cc1cc2c(c(C(N)=O)c1)N(CCCO)CC2)NCCOc1ccccc1OCC(F)(F)F	1.54%	2.46%	0.991%	-0.478%	0.741%	-0.678%	3.54%	1.64%	1.49%	-1.83%
CCCCC[C@H](O)/C=C/[C@H]1[C@H](O)CC(=O)[C@@H]1CCCCCCC(=O)O	1.8%	0.835%	1.87%	1.68%	3.82%	4.44%	0.983%	2.69%	1.52%	0.878%
CC1CC(OC(=O)C(O)c2ccccc2)CC(C)(C)C1 (stereo not given)	-0.681%	1.83%	0.84%	0.0624%	1.43%	-3.88%	10.7%	2.02%	0.402%	1.8%
CN1C2CCCC1CC(NC(=O)c1nn(C)c3ccccc13)C2 (stereo not given)	1.3%	-1.75%	0.448%	1.03%	1.66%	1.21%	1.6%	0.0415%	1.95%	0.965%

— the supplement of paper PMC8253809
